Screening results deposited in PubChem by National Center for Advancing Translational Sciences (NCATS).
An excerpt weighted towards active compounds, which were near 19% of everything screened.
KB-V1 cytotox: kills drug-selected multidrug resistant KB-V1 cells. Potency, µM (series often up to 46.1 µM), hits mostly cytotoxic. 400,000 compounds, 3.4% hits. KB-V1 MDR cells viability, CellTiter-Glo, 72 h. AID 1347076; further: nearly all actives have a fitted effect of over 60% in size
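Following 72 h at 37 degrees C with compound, KB-V1 cell viability was read by CellTiter-Glo luminescence, medium being phenol-red-free DMEM plus 10% FBS; concentration-response parameters came from normalized, curve-fitted qHTS data.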
HT1080-NT tox: kills 2HG-producing HT-1080-NT fibrosarcoma cells; 360,000 compounds, 1.6% hits; Potency, µM (series often up to 46.1 µM), without a hit: top-dose activity, negative = less viability, hits mostly cytotoxic; HT-1080-NT fibrosarcoma viability, CellTiter-Glo ATP luminescence, 48 h;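 further: NT is the 2HG producing partner of a matched IDH1 knockdown line; 0% = DMSO-treated cells and -100% = media-only wells without cells; nearly all actives have a fitted effect of over 55% in size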
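750 cells/well, RPMI + 5% FBS; 2 h settle, compound pin-transfer, 48 h at 37 degrees C. CellTiter-Glo 10 min RT, luminescence. Normalized to DMSO and media-only wells.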
DT40 TDP1 no CPT: qHTS for Inhibitors of human tyrosyl-DNA phosphodiesterase 1 (TDP1): qHTS in cells in absence of CPT | Potency, µM (doses to about 46.2 µM), inactives show top-dose activity change, negative = growth inhibition, most hits filed as inhibitors | 420,000 compounds, 15% hits | AID 686978, 2013 | DT40 Tdp1-/- hTDP1 cells, no CPT, ATP luminescence, 48 h; further: nearly all actives have a fitted effect of over 55% in size
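Readout: luminescence from CellTiter-Glo after 30 min in the dark at RT. Cells: DT40 Tdp1-/- with stable hTDP1, 400/well. Exposure: compounds alone, ≥48 hr, 37 °C.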
HT1080 IDH1KD tx: kills HT-1080 cells with IDH1 knockdown; HT-1080 IDH1 knockdown viability, ATP luminescence, 48 h; Potency, µM (top dose mostly 46.1 µM), for the others: top-dose activity, negative = toxicity, usual class: cytotoxic; 360,000 compounds, 2% hits; AID 686971;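 further: 0% = DMSO wells and -100% = cell-free medium wells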
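IDH1KD HT-1080 cells, 750/well, RPMI + 5% FBS; compound pinned after 2 h settling; 48 h, 37 °C; CellTiter-Glo luminescence; % activity normalised to DMSO and no-cell wells; curves fitted, classed by r2 and efficacy.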
DT40 TDP1 CPT: DT40-hTDP1 cell growth loss with CPT. chicken DT40 Tdp1-/-;hTDP1 cells + 20 nM CPT, ATP luminescence, 48 h. Potency, µM (doses to about 46.2 µM), without a hit: at the highest dose activity change, negative = growth inhibition, actives largely listed as inhibitors. 420,000 compounds, 12% hits; further: nearly all actives have a fitted effect of over 55% in size
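Chicken DT40 Tdp1-/- cells complemented with human TDP1, 400 cells/well, exposed to compounds plus 20 nM camptothecin for at least 48 h at 37 C; viability read as ATP content by CellTiter-Glo luminescence.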
KB-3-1 cytotox: KB-3-1 parental cell cytotoxicity. KB-3-1 viability, CellTiter-Glo ATP luminescence, 72 h. Potency, µM (highest dose often 46.1 µM), hits mostly cytotoxic. 400,000 compounds, 1.4% hits. AID 1347075; further: nearly all actives have a fitted effect of over 60% in size
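Parental KB-3-1 adenocarcinoma cells in phenol-red-free DMEM with 10% FBS were pin-treated with compounds at several concentrations, incubated 72 h at 37 °C, and viability read by CellTiter-Glo luminescence; concentration-effect curves were fitted after normalization.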
An asterisk follows results filed as active; i = inactive; ? = inconclusive; · = not tested or not shown; [ ] = remark or other dose. The call rests on the fitted dose curve; in most records, active means well fitted curve in the direction sought with a large enough effect; inconclusive means small, poorly fitted or top-dose-only effect, or another doubt; inactive means no such curve, though single readings can be large; an effect the other way counts as inactive or inconclusive. Unless noted, on the % scale 0 is the no-effect control and ±100 the full control effect; potency means the concentration at half of the fitted maximal effect.

SMILES	KB-V1 cytotox	HT1080-NT tox	DT40 TDP1 no CPT	HT1080 IDH1KD tx	DT40 TDP1 CPT	KB-3-1 cytotox
c1ccc(-c2ccccc2OCCCCN2CCCCC2)cc1	i	?	16.4µM*	?	?	i
CCOC(=O)c1cc(-c2ccccc2)n(CC(=O)Nc2ccc(OC)c(OC)c2)c1C	i	-1.9%	?	-1.9%	?	i
CCOCCCNC(=O)c1ccc2c(c1)NC(=O)C(CS(=O)(=O)Cc1ccc(F)cc1Cl)N2 (stereo not drawn)	·	·	-5.5%	·	-0.7%	·
O=C(Nc1ccccc1)OCC(CN1CCCCC1)OC(=O)Nc1ccccc1 (stereo not drawn)	?	42.8%	?	0.8%	?	i
CSc1ncccc1C(=O)NC1CCCc2c1cnn2-c1ccc(C)c(C)c1 (stereo not drawn)	?	?	7.31µM*	-3.1%	8.2µM*	i
CCCN(CC(=O)Nc1ccccc1C)C(=O)c1ccc(=O)n(Cc2ccccc2)n1	?	5.1%	-8.0%	-8.1%	7.4%	?
CCN(CC)S(=O)(=O)c1cccc(C(=O)NCC2(N3CCOCC3)CCCCC2)c1	i	8.9%	?	1.1%	?	i
Cc1ccc(N2C(=O)C3C4C=CC(CNC(=S)N5CCN(c6ccccn6)CC5)(O4)C3C2=O)cc1 (stereo not drawn)	i	4.4%	18.4µM*	3.8%	23.1µM*	i
CCc1ncn(CCc2ccccc2OC)c1C(C)C	?	?	4.61µM*	?	3.66µM*	?
Brc1ccccc1OCCCCn1cnc2ccccc21	?	-15.9%	10.3µM*	?	4.11µM*	5.17µM*
CCc1ccccc1N(CC(=O)NCc1ccco1)C(=O)CCC(=O)Nc1nccs1	i	1.8%	-28.1%	0.9%	-26.2%	i
COc1ccc(CN(C)CC2CCCN(CCc3ccc(F)cc3)C2)c(OC)c1OC (stereo not drawn)	i	-17.2%	14.6µM*	-21.9%	23.1µM*	i
COc1cc(OC)cc(C(=O)NCc2cccnc2)c1	?	6.0%	-5.9%	0.0%	26.8%	i
CCN(CC)C(=O)c1cccc(-c2csc(C(NC(C)=O)c3ccccc3)n2)c1 (stereo not drawn)	i	14.8%	?	9.9%	?	i
OCCCc1nc2ccccc2n1Cc1ccccc1	i	1.9%	-0.9%	3.2%	?	i
COc1ccc2c(CNCc3ccco3)c(C(=O)O)n(Cc3cccc(F)c3)c2c1	i	·	?	·	-3.4%	?
COc1cc(SC)ccc1C(=O)NNC(=O)c1cc(C)oc1C	?	8.2µM*	14.6µM*	9.2µM*	?	?
Brc1ccccc1Cn1cnc2ccccc21	i	2.1%	20.6µM*	-11.3%	?	i
CC(C)c1cc(NC(=O)CCl)on1	i	18.4µM*	9.2µM*	25.9µM*	13µM*	?
Cc1cc(N/N=C/c2ccc(O)cc2)c2cccc(C)c2n1	i	?	?	?	?	i
COc1ccc(/C=C/C(=O)Nc2ccccc2F)cc1S(=O)(=O)N1CCOCC1	i	3.8%	-17.1%	-16.4%	?	i
COc1cccc(/C=C/C(=O)N2CCN(S(=O)(=O)c3ccccc3)CC2)c1	?	-4.6%	20.6µM*	-14.6%	?	i
COc1ccccc1-c1nc(-c2ccccc2)nc(N2CCN(C)CC2)c1C#N	i	16.4µM*	?	20.6µM*	-17.4%	?
NC(=O)CCn1cnc2ccccc21	i	8.8%	1.3%	-1.5%	18.0%	i
COc1ccc(-n2c(SCC(=O)Nc3cc(C(=O)O)ccc3C)nc3ccccc3c2=O)cc1Cl	i	0.0%	?	-1.4%	?	i
SMILES	KB-V1 cytotox	HT1080-NT tox	DT40 TDP1 no CPT	HT1080 IDH1KD tx	DT40 TDP1 CPT	KB-3-1 cytotox
COc1ccc(N(CC(=O)NC2CCCCC2)C(=O)CCCC(=O)Nc2ccccn2)cc1	i	0.5%	-7.0%	0.8%	0.6%	i
COc1cc2c(cc1OC)C(COc1ccc3c(C)cc(=O)oc3c1)N(C(=O)c1ccc(C)cc1)CC2 (stereo not drawn)	i	·	?	·	?	i
CCOC(=O)c1ccccc1NC(=O)c1c(-c2ccccc2)noc1C	?	·	4.61µM*	·	9.2µM*	?
CC(=O)Nc1ccc(C(=O)CCl)cc1	?	?	2.06µM*	?	1.46µM*	i
Cc1ccc(C)c(OCCCCn2cnc3ccccc3c2=O)c1	i	1.8%	?	?	?	i
C=CCOc1ccccc1CN1CCC(CO)(CCOc2ccccc2)CC1	i	-0.8%	18.4µM*	?	?	i
Cc1ccc(-c2cc([C@H]3[C@H]4C=CC[C@@H](C)[C@@H]4C(=O)N3Cc3ccccc3)ccc2F)cc1	?	-9.8%	20.6µM*	-1.6%	?	i
N#CC1(Cc2ccc([N+](=O)[O-])cc2)c2ccccc2C=CN1C(=O)c1ccccc1 (stereo not drawn)	i	10.2%	14.6µM*	7.2%	?	i
Cc1ccccc1C(=O)Nc1ccc2nc(Nc3cccc(C(F)(F)F)c3)cc(C)c2c1	i	·	18.4µM*	·	20.6µM*	?
CC(=O)Nc1c(Cl)cc2c(c1Cl)Cc1cc(C#N)ccc1-2	0.92µM*	-9.3%	-26.0%	-14.4%	-29.7%	1.16µM*
O=C(NCCc1c[nH]c2ccccc12)C(=O)c1c[nH]c2ccccc12	i	?	14.6µM*	?	?	?
COc1ccc(C(CNC(=O)C2CC(=O)N(Cc3ccccc3)C2)N2CCCC2)cc1 (stereo not drawn)	i	-1.1%	4.9%	-1.6%	-9.2%	i
Cn1cccc1CN1CCC[C@]2(N[C@H](c3ccccc3)[C@@H]3C(=O)N(Cc4ccccc4)C(=O)[C@@H]32)C1=O	i	0.3%	?	0.6%	?	i
CCCCNC(=O)C1(C)CCCCN1C(=O)c1ccc2c(c1)CCO2 (stereo not drawn)	i	29.2%	-25.3%	28.3%	-19.2%	i
Cc1ccc(C(C)C)c(OCCCn2c(=O)oc3ccc(C)cc32)c1	?	·	16.4µM*	·	?	i
Cc1nc(C)c(-c2nnc(-c3ccccc3Cl)o2)cc1C(=O)NN	?	22.5%	17.0%	2.6%	-6.4%	i
